Source: PubChem (The Scripps Research Institute Molecular Screening Center)
In the library only some 1.9% were active in any assay of this set; here they are far more common.
HTR5A ag: counter-screen for OPRM1-OPRD1 agonists: human HTR5A agonism; HTR5A agonist assay, luminescence, cell-based; P47898; hit rate 0.61% among 340,000; activation, % at 9.3 µM; in the data active = activation mostly above about 9.5%, no sharp cut-off; inactive = mostly below about 7.6%;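 note: 0% = cells with vehicle only and 100% = reference agonist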
HTR5A inv ctr: HTR5A inverse agonism, opioid heterodimer counter-screen. P47898. inhibition, % at 9.3 µM. HTR5A cell line, luminescence. hit rate 0.083% among 340,000; in the data active = inhibition mostly above about 23%, no sharp cut-off; inactive = mostly below about 18%;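 note: 0% = cells with DMSO and 100% = no-cell wells with DMSO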
MOR-DOR ag-1: OPRM1-OPRD1 heterodimerization agonism | P35372+P41143 | cells, luminescence | activation, % at 9.3 µM | hit rate 0.3% among 340,000 | AID 504326;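 note: 0% = vehicle-treated cells and 100% = reference agonist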
Target sequence (P35372 whole entry, looked up): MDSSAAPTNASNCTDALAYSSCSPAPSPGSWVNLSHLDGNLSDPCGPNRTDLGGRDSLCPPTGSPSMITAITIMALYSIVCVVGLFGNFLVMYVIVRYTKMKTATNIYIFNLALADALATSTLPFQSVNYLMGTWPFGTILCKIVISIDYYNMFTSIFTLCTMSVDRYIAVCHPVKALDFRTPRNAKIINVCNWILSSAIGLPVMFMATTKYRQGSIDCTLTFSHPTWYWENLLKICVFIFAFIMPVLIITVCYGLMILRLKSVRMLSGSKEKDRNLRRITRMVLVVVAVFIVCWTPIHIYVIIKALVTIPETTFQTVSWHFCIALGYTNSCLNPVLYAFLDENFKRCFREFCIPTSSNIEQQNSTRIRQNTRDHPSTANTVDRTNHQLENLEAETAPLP
Target sequence (P41143 whole entry, looked up): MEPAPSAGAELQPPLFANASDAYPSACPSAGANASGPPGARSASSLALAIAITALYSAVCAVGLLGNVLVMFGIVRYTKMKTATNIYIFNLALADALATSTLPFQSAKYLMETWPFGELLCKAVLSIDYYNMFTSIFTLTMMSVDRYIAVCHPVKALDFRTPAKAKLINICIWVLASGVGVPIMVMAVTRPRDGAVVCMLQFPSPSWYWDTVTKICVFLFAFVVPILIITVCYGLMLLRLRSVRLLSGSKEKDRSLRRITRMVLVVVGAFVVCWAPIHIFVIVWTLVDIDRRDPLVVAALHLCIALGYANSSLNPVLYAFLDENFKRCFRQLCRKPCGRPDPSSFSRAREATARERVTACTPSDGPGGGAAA
MsrA act: bovine methionine sulfoxide reductase A activation. purified bovine MsrA, absorbance read-out. activation, % at 10.6 µM. AID 602163. hit rate 0.3% among 360,000; in the data active = activation above about 7.5%;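 note: 0% = vehicle and 100% = reference activator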
MsrA inhibitor: inhibits bovine methionine sulfoxide reductase A. hit rate 0.75% among 360,000. purified bovine MsrA, absorbance read-out. inhibition, % at 15.5 µM. AID 651718; in the data active = inhibition above about 4.5%;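 note: 0% = vehicle wells with enzyme and 100% = reference inhibitor wells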
MOR-DOR inv ag-1: inverse agonist of human OPRM1-OPRD1 heterodimerization; hit rate 0.21% among 340,000; inhibition, % at 9.3 µM; P35372+P41143; cell-based MOR-DOR heterodimer luminescence, inverse agonism; in the data active = inhibition above about 22%, passing the limit was not always enough;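 note: 0% = cells with DMSO and 100% = wells without cells with DMSO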
MOR-DOR inv ag-2: inverse agonist of OPRM1-OPRD1 heterodimerization in HTR5A counter-screen | shares compounds with HTR5A inv ctr | U2OS counter-screen cells, complementation luminescence | inhibition, % at 9.3 µM | 190 tested, under 10 active; call rule not given here;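 note: 0% = cells with DMSO and 100% = wells without cells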
HTR5A inv confrm: HTR5A (human) inverse agonism, confirmation; shares compounds with HTR5A inv ctr; HTR5A-expressing cells, luminescence; inhibition, % at 9.3 µM; 190 tested, under 10 active; call rule not given here;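 note: 0% = cells with DMSO and 100% = no cells with DMSO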
MOR-DOR ag-2: counter-screen for HTR5A agonists: OPRM1-OPRD1 heterodimerization agonism. shares compounds with HTR5A ag. U2OS counter-screen cells, complementation luminescence, 3 h. activation, % at 9.3 µM. hit rate 13% among 800. AID 504913
HTR5A ag confirm: HTR5A (human) agonism, confirmation. shares compounds with HTR5A ag. HTR5A agonist cell assay, luminescence. activation, % at 9.3 µM. hit rate 17% among 800. AID 504915; in the data active = activation above about 17%;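 note: 0% = cells with vehicle only and 100% = full reference agonist response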
MsrA inh confirm: confirmation of bovine MsrA inhibitors. shares compounds with MsrA inhibitor. purified bovine MsrA, absorbance read-out. inhibition, % at 15.5 µM. hit rate 41% among 2,300. AID 651822; in the data active = inhibition above about 4.5%;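 note: coupled to thioredoxin reductase with NADPH and selenocystamine and DMSO as substrate; 0% = vehicle only and 100% = full effect of reference inhibitor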
* marks the source's active call; other numbers are inactive results; i = inactive; . = no result given. Cut-off read from the data, not from the text of the source, unless noted: active = activation above about 18%; inactive = the rest.

SMILES	HTR5A ag	HTR5A inv ctr	MOR-DOR ag-1	MsrA act	MsrA inhibitor	MOR-DOR inv ag-1	MOR-DOR ag-2	HTR5A ag confirm	others
O=C(NC(c1ccc(Cl)cc1)c1cc(Cl)c2cccnc2c1O)c1cccnc1 (stereo not given)	-11.3	30.4*	-0.9	-1.6	1.4	5.5	.	.	MOR-DOR inv ag-2=-0.1;HTR5A inv confrm=-8.9
CCn1c(C)nc2cc(C(=O)N/N=C/c3ccc(OC)c(O)c3)ccc21	14.4*	-27.0	0.1	-5.6	7.5*	-0.6	0.0	-1.2	MsrA inh confirm=4.7*
S=c1[nH]nc(Nc2cccc(Cl)c2)s1	-4.5	12.3	-2.7	-2.8	2.0	12.5	.	.
C#CCN(Cc1ccco1)C(=O)c1nnc2c3ccccc3n(S(=O)(=O)c3ccccc3)c2n1	.	.	.	.	0.1	.	.	.
COc1ccccc1Cc1c(-c2ccccc2)nc2ccc(C)cn12	.	.	.	.	-0.3	.	.	.
COC(=O)[C@]12C[C@H](CC(=O)NCCC(C)C)C(=O)N(Cc3ccccc3)C1=C[C@H](C1CCCC1)O[C@@H]2C	.	.	.	.	1.1	.	.	.
Cc1ccc(Oc2nnc(-c3ccccc3)cc2C#N)cc1	18.2*	-26.5	6.0	-4.2	-0.1	-24.9	6.3	4.0
CC(=O)OCC(C)n1[nH]c2ccccc2c1=O (stereo not given)	.	.	.	-13.8	1.2	.	.	.
O=C(c1ccccc1Cl)N1CCSCCS1(=O)=O	.	.	.	.	0.7	.	.	.
COc1ccc(C(=O)Cc2ccc(OC)c(OC)c2)c(OC)c1	18.9*	-44.0	2.9	-1.2	0.5	-17.1	4.3	4.8
O=C(CCCCCn1c(SCC(=O)c2ccccc2)nc2ccccc2c1=O)NCc1ccco1	20.9*	-49.8	1.6	-12.4	2.1	-7.8	58.9*	29.4*
CCC(C)(C)C1CCC(NC(=O)N2CCN(c3ccccc3O)CC2)CC1 (stereo not given)	14.8*	-15.2	3.6	-2.2	-0.8	-29.7	6.4	-0.3
CCOc1ccc(C(=O)Nc2ccc(NC(=O)c3ccco3)c(Cl)c2)cc1Br	18.7*	-82.8	15.8	-0.3	-0.2	-84.3	39.6*	4.2
CC(=O)Nc1nc2cc(C(N)=O)ccc2s1	-4.9	0.6	-2.3	-2.7	1.3	12.5	.	.
O=S(=O)(c1ccc(F)cc1)N1CCCc2nc(-c3ccc(F)cc3)ccc21	.	.	.	.	-0.5	.	.	.
CN1CCc2c(sc(NC(=O)Cc3ccccc3)c2C(N)=O)C1	11.8	-35.8	-0.9	-4.5	0.1	5.6	.	.
O=C1C(C=NCCCN2CCCC2=O)=C(O)c2ccccc21	17.5*	-6.9	-0.8	-2.2	5.2*	3.9	28.3*	12.5	MsrA inh confirm=2.6
CCOC(=O)c1cccc(NC(=O)C2CCC(CNc3c(N4CCOCC4)c(=O)c3=O)CC2)c1 (stereo not given)	22.0*	-56.7	-1.6	-2.7	0.5	8.8	0.9	1.2
COc1cc(OC)cc(-c2c(C#Cc3ccsc3)c3cc(-c4ccc(CN5CCOCC5)cc4)ccc3n2C)c1	0.8	24.2	-1.0	-7.8	0.9	6.2	.	.
COc1cc(C#Cc2c(-c3cncn3C)n(C)c3ccc(-c4ccc(CN5CCOCC5)cc4)cc23)cc(OC)c1	16.4*	-26.5	2.0	-0.7	3.4	-11.4	19.6*	4.1
Cc1ccccc1NC(=O)N(C)[C@H]1C[C@H]2c3[nH]c4c(-c5ccc6c(c5)OCO6)cccc4c3CCN2C(=O)[C@H]1[C@H](C)O	.	.	.	.	-0.5	.	.	.
O=C1C=C(O)C(n2cncn2)C(c2ccc(F)cc2)C1 (stereo not given)	-5.1	14.0	0.8	-1.6	-0.2	-3.8	.	.
CCOC(=O)c1c(C)[nH]c(C(=O)CSc2ccc(Cl)cc2)c1C	15.0*	-29.6	2.4	-5.4	-0.1	-12.8	3.8	9.0
O=[N+]([O-])c1ccc(/C=[N+](\[O-])[C@@H]2CCCC[C@@H]2/[N+]([O-])=C/c2ccc([N+](=O)[O-])o2)o1	-3.7	13.3	3.3	-0.1	2.1	-15.6	.	.
O=C1CC(c2cccc(Cl)c2)Cc2nc(N3CCN(c4ccccc4)CC3)ncc21 (stereo not given)	16.8*	-42.0	-1.6	-3.0	-0.1	6.9	1.7	2.4
SMILES	HTR5A ag	HTR5A inv ctr	MOR-DOR ag-1	MsrA act	MsrA inhibitor	MOR-DOR inv ag-1	MOR-DOR ag-2	HTR5A ag confirm	others
Nc1ccccc1-c1nnn(CC(=O)Nc2ccc3c(c2)OCCO3)n1	1.7	0.4	-3.2	-0.6	3.3	16.6	.	.
CCOc1cc(/C=N/NC(=O)c2cccs2)cc([N+](=O)[O-])c1O	-9.1	24.6*	-4.3	-6.2	8.2*	21.6	.	.	MOR-DOR inv ag-2=54.9*;HTR5A inv confrm=-4.1;MsrA inh confirm=4.9*
COc1ccc(Cl)cc1C(=O)NNC(=O)COC(=O)CCN=C1NS(=O)(=O)c2ccccc21	-29.2	71.3*	-5.6	-0.5	-0.7	29.0	.	.	MOR-DOR inv ag-2=-19.9;HTR5A inv confrm=-137.9
CCOc1cc(N2CCOCC2)c(OCC)cc1NC(=O)c1cc(-c2ccco2)nc2ccccc12	24.1*	-23.7	14.8	-0.1	-0.6	-87.5	95.6*	7.9
O=[N+]([O-])c1cccc(/C=N/Nc2nc(NCc3ccccc3)nc(N3CCOCC3)n2)c1O	-31.9	87.7*	-3.2	-9.8	0.7	14.6	.	.	MOR-DOR inv ag-2=-0.1;HTR5A inv confrm=12.3
O=C(CSc1nnc(-c2ccccc2Br)o1)N1CCOCC1	-9.3	24.8*	-0.4	0.3	1.6	2.0	.	.	MOR-DOR inv ag-2=i;HTR5A inv confrm=-64.0
Nc1[nH]c(C(=O)c2ccccc2)c(-c2ccc3ccccc3c2)c1C(=O)NCc1ccc(-c2ccccc2)cc1	.	.	.	.	0.5	.	.	.
COc1cccc(-c2sc3ccccc3c2-c2ccc(OCCN3CCCCC3)cc2)c1	17.0*	-75.1	6.9	-0.7	.	-37.4	9.6	6.4
Cc1ccc2cccc(OCC(=O)N(C)CC(=O)Nc3ccc(F)cc3)c2n1	16.3*	-41.5	-4.8	-11.8	0.8	19.0	0.8	2.3
COc1cccc(C(=O)Nc2ccc(N3CCN(C(=O)c4cccs4)CC3)cc2)c1	-13.7	33.3*	-0.7	-1.8	-1.2	3.6	.	.	MOR-DOR inv ag-2=i;HTR5A inv confrm=-12.7
CCc1cc[n+](-c2nc3ccccc3nc2C(=C=[N-])C#N)cc1	15.8*	-43.5	7.6	-10.0	0.4	-33.1	1.6	4.0
FC(F)(F)c1cnc(N2CCCN(C(=S)Nc3ccccc3)CC2)c(Cl)c1	17.1*	-44.2	7.0	-4.3	-0.4	-34.4	-2.2	-0.2
COC(=O)C1(C(=O)OC)C[C@H](c2ccc(OC)cc2)N(Cc2ccccc2OC)[C@@H]1c1cccs1	.	.	.	.	0.4	.	.	.
Cc1cc(NC(=O)CSc2nc(-c3ccc(Cl)cc3)cs2)no1	20.3*	-53.0	6.2	-1.8	1.4	-31.0	2.0	5.9
